Measured values as given in PubChem BioAssay AID504845 (National Center for Advancing Translational Sciences (NCATS), 2011).
“And” between values parts separate entries of the source, which are not always exact repeats. Equal values may be shown once. Hit rate of the full screen: of about 390,000 compounds, about 150 (0.038%) were called active. Inconclusive results (about 3%) are left out. The sample holds actives, similar compounds and a random draw of the others, so the mix is not that of the screen. Calls come from the whole dose curve; as a rule, active = well fitted inhibition curve with a large enough effect; inconclusive = small, poorly fitted or top-dose-only effect; inactive = no such curve, though single readings can be large or run the other way. Some compounds were tested as several samples or in several runs, with calls that do not always agree.

The compounds below were run against Regulator of G-protein signaling 4 (Homo sapiens) (UniProt P49798) (assay: Inhibitors of Regulator of G Protein Signaling (RGS) 4: qHTS). Settings: Transcreener GDP fluorescence polarization, RGS4-accelerated GTP hydrolysis; series mostly up to 56.9 µM; activity change, negative = inhibition: at the top concentration.
Text: G-protein-coupled receptors (GPCRs) are well-established targets for drug discovery and development. Members of the "regulator of G-protein signaling" (RGS)-protein superfamily have recently emerged as critical modulators of specific GPCR signaling pathways. […] Combining specific RGS domain inhibitors with existing GPCR agonists should potentiate cellular responses and could also increase the specificity of action of existing therapeutics. Small molecule modulators of RGS domain activity should also have clinical utility in inhibiting or potentiating the actions of endogenous GPCR agonists. In particular, the diversity of RGS proteins with highly localized and dynamically regulated distributions in the human brain makes this family of proteins attractive targets for pharmacotherapy of central nervous system (CNS) disorders such as Parkinson's disease, schizophrenia, and anxiety.
This assay was used to screen the NIH Molecular Libraries Small Molecule Repository (MLSMR) in order to identify a small molecule that inhibits RGS4.
NIH Chemical Genomics Center [NCGC]
NIH Molecular Libraries Probe Centers Network [MLPCN]
Assay Submitter (PI): David Siderovski, University of North Carolina Chapel Hill (School of Medicine)
Two microliters of 500nM (2x working concentration) is dispensed into black medium-binding solid-bottom Kalypsys plates. Then with the Kalypsys pintool 23nl of control and compounds are transferred; the control compound is […] CCG-4986 (working concentration). […] An initial fluorescent polarization read (620 nm/688 nm) is performed on the Envision before the plate is incubated for 90 minutes at 30 deg C at a relative humidity of 80%. The plate is once more centrifuged at 1000 RPM for 15 seconds and another Envision fluorescent polarization (620 nm/688 nm) read is carried out.
% is set by controls: 0 for no effect and ±100 for the full control effect; potency is the fitted concentration of half-maximal effect.
Note: nearly all actives have a fitted effect of over 75% in size.

Sequence of Regulator of G-protein signaling 4 (Homo sapiens) (P49798 whole entry, looked up, the tested form may be a part): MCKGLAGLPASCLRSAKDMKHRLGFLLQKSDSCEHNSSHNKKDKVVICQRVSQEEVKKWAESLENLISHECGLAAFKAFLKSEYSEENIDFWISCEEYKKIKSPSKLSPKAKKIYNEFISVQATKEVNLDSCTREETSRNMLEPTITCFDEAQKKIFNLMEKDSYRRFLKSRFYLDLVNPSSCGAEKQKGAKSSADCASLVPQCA

| Compound | Potency | activity change, negative = inhibition |
| --- | --- | --- |
| CC(=O)OC1C([N+]2(C)CCCCC2)C[C@H]2C3CC[C@H]4C[C@H](OC(C)=O)C([N+]5(C)CCCCC5)CC4(C)C3CCC12C (stereo partly drawn) | – | 40% (inactive) |
| CCCN(C/C=C/I)C1CCc2ccc(O)cc2C1 (stereo not drawn) | – | -20% (inactive) |
| CC(=O)c1c(O)c(C)c(O)c(Cc2c(O)c3c(c(C(=O)/C=C/c4ccccc4)c2O)OC(C)(C)C=C3)c1O | inactive and 10.6 µM (active) | – |
